MPTP inh – inhibitors of mitochondrial permeability transition pore. isolated mouse mitochondria, Ca2+ swelling absorbance, 30 min. 360,000 compounds, 1.4% hits. AID 602449. inhibition, % at 10 µM;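 active = inhibition of 50% or more, scaled per plate between neutral and stimulator controls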;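 also: 0% = DMSO wells given calcium and 100% = 1 mM EGTA wells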
NadD block – inhibitors of Staphylococcus aureus NadD. purified NadD enzyme, colorimetric absorbance read-out. inhibition, % at 20 µM. 360,000 compounds, 0.78% hits. AID 602399; in the data active = inhibition above about 26%
aDG glyco up – alpha-DG glycosylation activation | 360,000 compounds, 0.22% hits | activation, % at 10 µM | Pro5-aDG cells, alpha-DG glycosylation AlphaScreen (IIH6); 0% Pro5, 100% B10-LARGE cell signal;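 active = activation of at least 8% versus controls, or a plate z-score of at least 8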;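 also: Pro5 are CHO cells carrying HIG-tagged alpha-DG that lacks glycosylation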
H9c2 TAG inh – reduces triacylglycerol accumulation in H9c2 cells; Nile Red lipid (TAG) fluorescence; cells loaded with 200 µM oleic acid; inhibition, % at 12.5 µM; 230,000 compounds, 0.66% hits;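 active = pattern-corrected inhibition of lipid staining of at least 50% with the nuclear-stain viability signal not falling by more than 50%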;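 also: 0% = DMSO wells and 100% = triacsin C control wells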
aDG conf – alpha-DG glycosylation activation, confirmation; shares compounds with aDG glyco up; Pro5-aDG cells, IIH6 AlphaLISA; scaled to LARGE-overexpressing B10 cells as 100%; activation, % at 10 µM (by protocol); 600 compounds, 17% hits;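 active = activation of at least 7% in one or more replicates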;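 also: cells exposed to compound for two days before detection; 0% = DMSO-treated Pro5 cells and 100% = DMSO-treated B10-LARGE cells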
An asterisk follows results filed as active; · = not tested or not shown. Most compounds without a hit are left out; they make up all but 2.7% or so of the library.

SMILES | MPTP inh | NadD block | aDG glyco up | H9c2 TAG inh | aDG conf
Cc1ccc(NC(=O)C=NOCC(=O)Nc2cc(C)cc(C)c2)cc1 | -1 | 0 | 0 | -10 | ·
Cc1c(C(=O)NCC2CCCO2)cccc1[N+](=O)[O-] (configuration not stated) | -1 | -2 | 0 | · | ·
COc1ccc(NC(=O)C2CC(=O)N=C(N)S2)cc1 (configuration not stated) | -1 | 5 | 12* | -5 | -1
NC(=O)NN=C1CCN2CCCc3cccc1c32 | 0 | -3 | 0 | 1 | ·
COc1cccc(-c2nc3nc(C)cc(C)n3c2NCc2ccccc2)c1 | 0 | 4 | 5.3* | · | 1
Cc1ccccc1-c1cccc([C@@H]2C[C@H]3[C@H](CON3C)CN2S(=O)(=O)c2ccccc2C)c1 | 0 | -1 | 6.0* | -2 | 0
N=c1n(CCN2CCOCC2)c2ccccc2n1CC(=O)c1ccc(Cl)c(Cl)c1 | 0 | -1 | 7.7* | 35 | 6.6*
COc1ccc(CCNC(=O)CN(c2cc(C)cc(C)c2)S(=O)(=O)c2c(C)noc2C)cc1OC | -1 | 2 | 0 | · | ·
Cc1ccc2nc(-c3ccc(F)cc3)c(CC3CCCCC3)n2c1 | 0 | 4 | 8.8* | · | 0
Cc1cccc2cc(C#N)c(SCC(=O)Nc3ccccc3N3CCOCC3)nc12 | 0 | 11 | 4.9* | 23 | -1
CC[C@@]1(C(=O)OC)N[C@H](CN(C)S(=O)(=O)c2ccc(OC(F)(F)F)cc2)[C@@H]2C(=O)N(C)C(=O)[C@@H]21 | -2 | 4 | 0 | -2 | ·
COc1ccc(-c2noc(CCC(=O)N3CCN(c4ccc(F)cc4)CC3)n2)cc1 | 2 | 1 | 0 | -3 | ·
CCN(CC)S(=O)(=O)c1ccc(=O)n(CC(=O)N2Cc3ccccc3CC2C(N)=O)c1 (configuration not stated) | -1 | -4 | 3.4* | -9 | -1
COc1cccc(CNC(=O)CCC2CCCN(C(=O)c3cc(C4CC4)[nH]n3)C2)c1 (configuration not stated) | 3 | -4 | 0 | -1 | ·
CCN(CC)S(=O)(=O)c1ccc(C)c(NC(=S)N2CCN(C/C=C/c3ccccc3)CC2)c1 | 15 | 1 | 8.6* | -13 | 1
Cc1cc(NC(=O)Cc2ccccc2)c2ccccc2n1 | 45 | 1 | 7.5* | -29 | 0
Cc1ccc(C)c(NC(=O)CN(C)C(=O)c2cccc(N3C(=O)CCC3=O)c2)c1 | -2 | 1 | 0 | 6 | ·
CC(C)(C)c1ccc(-n2ncc3c2CCCC3NC(=O)C2(C(N)=O)CC2)cc1 (configuration not stated) | 49 | 3 | 9.6* | · | 2
O=C(NCc1ccc2c(c1)OCO2)c1n[nH]c(=O)c2ccccc12 | 0 | -6 | 0 | 3 | ·
Cc1cccc(/C=C2/Sc3ccc(C(=O)NCCN4CCCC4)cc3NC2=O)c1 | 0 | 12 | 8.2* | · | 7.8*
Cc1ccc(CNc2ncnc3ccc(-c4ccoc4C)cc23)o1 | 2 | -1 | 1 | -16 | ·
Cc1cc(Cl)ccc1C(O)c1ncc(-c2ccc(F)cc2)[nH]1 (configuration not stated) | 2 | -2 | 1 | -33 | ·
C=C(C)C(=O)N1CC2(CC(c3cccc(NC(=O)CC(c4ccccc4)c4ccccc4)c3)=NO2)C[C@H]1C(N)=O (some centres not stated) | 0 | -6 | 1 | 1 | ·
CN(CC(=O)Nc1cccc(Cl)c1)S(=O)(=O)c1ccc2[nH]c(=O)oc2c1 | -1 | -1 | 5.7* | · | -1
CC1=NN2C(=N)/C(=C\c3cc(C)n(-c4cccc(C)c4)c3C)C(=O)N=C2S1 | 27 | 14 | 0 | 1 | ·
SMILES | MPTP inh | NadD block | aDG glyco up | H9c2 TAG inh | aDG conf
CCc1cccc(NS(=O)(=O)c2ccc3c(c2)N(C)CCO3)c1 | 3 | -7 | 1 | · | ·
CNc1nc(-c2c(C)n(C)c3ccc(OC)cc23)cs1 | 1 | 1 | 3.0* | · | 4
CCN(Cc1ccccc1)C(=O)COC(=O)Cn1cnc2ccccc21 | 12 | -2 | 0 | 0 | ·
COc1ccc(CN2C(=O)C(CC(=O)NC3CCCC3)CC(C(=O)N(C(C)C)C(C)C)=C2C)cc1 (configuration not stated) | 0 | 2 | 5.0* | 12 | 1
Cc1cccc(OCC(=O)Nc2cc(S(=O)(=O)N3CCOCC3)ccc2N2CCCC2)c1C | -1 | -3 | 7.4* | -14 | 0
COCCCn1cn[nH]c1=S | 0 | -6 | 6.3* | -20 | 3
O=C(NCC[C@@H]1CC[C@@H](NS(=O)(=O)c2ccccc2)[C@@H](CO)O1)c1cc(Cl)cc(Cl)c1 | -1 | · | 7.7* | · | 0
Cc1ccccc1OCc1nnc(SCC(=O)Nc2ccc3c(c2)OCO3)n1C | 1 | 6 | 0 | · | ·
CN1CC2(Cc3c1ccc1ccccc31)C(=O)OC(C)(C)OC2=O | -1 | 9 | 6.4* | -11 | -1
COc1ccc(C(=O)N2CCN(Cc3nc(CC4CC4)no3)CC2)cc1 | 1 | -5 | 0 | 7 | ·
COc1cc(C#Cc2c(-c3cncn3C)n(C)c3ccc(Br)cc23)cc(OC)c1 | 0 | 17 | 5.0* | 48 | 1
CC(C)c1cc(C(=O)OCC(=O)NC2CC2)c(O)c(C(C)C)c1 | 0 | -7 | 0 | 0 | ·
CCC1CCCN1Cn1cnc2c([nH]c3ccc(OC)cc32)c1=O (configuration not stated) | -1 | -7 | 3.8* | · | 1
Cc1cc(C(=O)Nc2ccc(Cl)cc2)n(-c2ccccc2)n1 | 0 | -9 | 2.7* | · | 0
COc1ccc(C(C(=O)Nc2ccc(F)cc2)N2CCN(CC(=O)N3CCCC3)CC2)cc1 (configuration not stated) | 0 | · | 8.6* | · | 0
CC1CCCN(Cc2c(O)ccc3c(=O)c(-c4nc5ccccc5s4)c(N)oc23)C1 (configuration not stated) | 2 | 18 | 0 | · | ·
COc1ccc(NC(=O)C2Cc3ccccc3O/C2=N\O)cc1 (configuration not stated) | 0 | -4 | 5.9* | · | -1
CCCc1cc(=O)[nH]c2nnc(SCC(=O)NC3CCCCC3)n12 | -1 | -3 | 0 | 14 | ·
COCCNc1nc(NCCOc2ccccc2)c2sc(-c3ccccc3)cc2n1 | 7 | 8 | 7.6* | 44 | 6.9*
O=C(COC(=O)CN1C(=O)C2CCCCC2C1=O)Nc1c(Cl)cccc1Cl (configuration not stated) | -1 | 1 | 4.4* | -6 | 1
Cc1[nH]c2ccc(C(=O)NCCCN3CCCC3)cc2c1C | -1 | 4 | 0 | · | ·
O=C(CSc1ccc(Cl)cc1)N/N=C/c1ccc([N+](=O)[O-])o1 | 1 | 3 | 3.2* | · | -1
O=S(=O)(NCC1CCN(c2ccc(S(=O)(=O)N3CCOCC3)cc2)CC1)c1ccc(F)cc1 | -1 | 5 | 1 | · | ·
CN=c1sc(C(=O)Nc2ccccc2)c(C)n1C | -1 | -6 | 0 | 1 | ·
COCCN(C(=O)COC(=O)CCCc1c[nH]c2ccccc12)c1c(N)n(Cc2ccccc2)c(=O)[nH]c1=O | 0 | 5 | 0 | -21 | ·

Screening results as filed in PubChem.
